# Experimental data published in the supplement of paper PMC6555819.
# Tests used:
# Assay in all cases: PBM binding z-score (relative to random genomic background probes); higher = stronger binding; sequences stand for … in GC…GCGATTGACAGCGTAGAATGAAGG
# [1] = system: FXR:RXRa (NR concentration 270 nM, RXRa partner concentration 90 nM)
# Outline: (§1)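 Binding z-scores take random background probes as their reference. They come from custom Agilent 4×180K protein-binding microarrays incubated 1 h with ligand-free nuclear receptor dimers, with antibodies against each partner (one per run) detecting binding. Scanned fluorescence was regression-normalized.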
# [2] = system: LXRa:RXRa (NR concentration 270 nM, RXRa partner concentration 90 nM)
# Outline: as §1
# [3] = system: LXRa homodimer (NR concentration 270 nM)
# Outline: as §1
# [4] = system: LXRb:RXRa (NR concentration 270 nM, RXRa partner concentration 90 nM)
# Outline: as §1
# [5] = system: LXRb homodimer (NR concentration 270 nM)
# Outline: as §1
# [6] = system: PPARa:RXRa (NR concentration 270 nM, RXRa partner concentration 90 nM)
# Outline: as §1
# [7] = system: PPARg:RXRa (NR concentration 180 nM, RXRa partner concentration 90 nM)
# Outline: as §1
# [8] = system: PPARg:RXRa 270nM:90nM, anti-RXR (NR concentration 270 nM, RXRa partner concentration 90 nM)
# Outline: as §1
# [9] = system: PPARg:RXRa 30nM:10nM, anti-RXR (NR concentration 30 nM, RXRa partner concentration 10 nM)
# Outline: as §1
# [10] = system: PPARg:RXRa 90nM:30nM, anti-RXR (NR concentration 90 nM, RXRa partner concentration 30 nM)
# Outline: as §1
# [11] = system: PPARg:RXRa DBDmut IVT, anti-RXR (DBD mutation: RXRa K156A/R161A, NR concentration 270 nM, RXRa partner concentration 90 nM)
# Outline: as §1
# [12] = system: PPARg:RXRa IVT, anti-PPARg (NR concentration 270 nM, RXRa partner concentration 90 nM)
# Outline: as §1
# [13] = system: PPARg DBDmut:RXRa IVT, anti-PPARg (DBD mutation: PPARg1 K132A/R137A, NR concentration 270 nM, RXRa partner concentration 90 nM)
# Outline: as §1
# [14] = system: PPARg DBDmut IVT, anti-PPARg (DBD mutation: PPARg1 K132A/R137A, NR concentration 270 nM)
# Outline: as §1
# [15] = system: PPARg homodimer (NR concentration 180 nM)
# Outline: as §1
# [16] = system: PXR:RXRa (NR concentration 270 nM, RXRa partner concentration 90 nM)
# Outline: as §1
# [17] = system: PXR homodimer (NR concentration 270 nM)
# Outline: as §1
# [18] = system: RARa:RXR (NR concentration 270 nM, RXRa partner concentration 90 nM)
# Outline: as §1
# [19] = system: RARa homodimer (NR concentration 270 nM)
# Outline: as §1
# [20] = system: RARb:RXRa (NR concentration 270 nM, RXRa partner concentration 90 nM)
# Outline: as §1
Sequence,PBM binding z-score [1],PBM binding z-score [2],PBM binding z-score [3],PBM binding z-score [4],PBM binding z-score [5],PBM binding z-score [6],PBM binding z-score [7],PBM binding z-score [8],PBM binding z-score [9],PBM binding z-score [10],PBM binding z-score [11],PBM binding z-score [12],PBM binding z-score [13],PBM binding z-score [14],PBM binding z-score [15],PBM binding z-score [16],PBM binding z-score [17],PBM binding z-score [18],PBM binding z-score [19],PBM binding z-score [20]
GCTAATAGTTGAAAGGGCAACCGAATGATTCTCG,0.971,1.16,-0.065,1.09,-0.087,2.85,3.03,4.2,2.1,3.9,0.302,1.27,-0.057,-0.27,0.836,0.859,-0.00303,1.61,0.745,2.21
GGAACGAGGCCATTCGAGTTGATAGCATGGCGAT,0.572,0.106,-0.48,-0.483,-0.846,0.013,0.591,0.257,-0.557,-0.163,2.23,1.22,-0.239,-0.906,-0.779,1.73,0.561,-0.0585,-1.34,0.94
CCTTACGGGCCACTCCAGGTTATAGCATCGGAGT,0.501,3.23,0.439,-0.116,-0.752,-0.00696,0.417,-0.281,-0.409,-0.41,0.503,0.46,-1.12,-0.87,0.232,0.0123,0.0587,0.0279,0.0434,0.496
ATCTCTAGGTGAGACTCAGTTCAGTGAAGAACGC,0.247,0.206,0.00794,0.271,0.0417,0.953,0.798,0.846,0.146,0.412,4.55,3.85,0.96,-0.0812,-0.0769,1.31,0.653,0.361,0.0758,0.707
GCTAGCAGGCCATTTGGGTTACTCAATGACGGGC,-0.367,-0.587,-0.387,-0.709,-0.959,0.0439,0.457,-0.378,-0.68,-0.152,0.933,0.903,-0.422,-0.474,-0.558,-0.229,-0.482,0.178,-0.714,0.189
CCGACTGGGGCAGAAAGGTTACCACACCATCCGG,0.286,0.428,0.0458,0.833,-1.17,2.21,1.74,2.66,0.555,2.13,1.83,1.76,-0.724,-0.799,0.71,0.929,-0.219,1.85,0.0999,1.92
TCATATAGGTAATACAGGGGAAAGTCGGCATCTA,1.29,1.31,0.263,1.21,0.513,1.55,1.01,2.49,4.47,3.25,4.42,2.56,1.36,0.581,0.957,0.783,0.581,1.08,0.911,0.566
CGTCCAAGTTCAAGGTCAGTGAAAGAGACTCGAA,4.93,4.22,1.93,3.18,0.857,4.02,2.06,2.5,0.198,1.24,0.857,1.87,0.331,-0.271,4.01,4.56,3.81,3.81,2.09,4.49
AATACAGGGTCATCGCAGGCCAGAGTACGCACAG,7.15,6.19,2.29,4.62,1.25,5.93,6.6,6.2,2.73,4.39,2.75,4.33,1.54,0.985,1.94,5.07,0.737,4.69,1.07,4.45
GCGACTGGGGCCTCAGCAGGTTACCATAACTTAA,-0.561,-0.698,-0.704,-0.145,-1.25,-0.221,-0.306,-0.849,-0.842,-0.966,-0.00241,-0.47,-1.2,-1.98,-0.186,-0.277,-0.863,0.0865,-1.06,0.0626
CCAGACAGGCGAAAGGTAACTCAGTCTGGTACGC,-0.414,-0.478,-0.885,-0.448,-1.33,0.667,1.57,2.87,0.676,2.22,-0.357,-0.108,-0.986,-1.21,-0.19,-0.328,-0.718,-0.0922,-0.38,-0.0959
TCCATTAGTTGATTAGGGCAACCGAAACAGCGGA,0.464,0.43,0.384,0.197,0.366,0.857,0.199,2.15,3.94,2.76,2.08,1.28,0.323,0.941,0.749,0.562,0.0879,0.689,0.398,1
ATCGAAAGGTCGAAGGTGAGTTTACCCACCCGAA,4.75,3.73,0.479,2.89,0.226,4.78,4.38,4.6,2.08,3.81,0.357,2.21,0.513,0.511,1.48,4.03,1.02,4.05,0.0951,3.85
GGAACGAGGGCGTTCGAGTTGATAGCATGGCGAT,-0.0904,-0.232,-0.938,-0.656,-0.964,-0.0431,0.127,-0.547,-0.579,-0.797,1.14,0.591,-1.48,-0.922,-0.718,1.88,0.811,0.317,-0.727,0.422
GCAGACAGGTGAAACGAAGGTAACTCAGGGTGGC,0.0182,0.296,-0.444,0.0431,-1.08,0.924,0.836,0.16,-0.263,-0.133,0.963,0.555,0.0896,-0.484,-0.228,0.0362,-0.595,0.681,-0.536,0.818
